Assay results reported in PMC7862700, “An all-to-all approach to the identification of sequence-specific readers for epigenetic DNA modifications on cytosine”.

Experiments:
Assay in all cases: DAPPL (digital affinity profiling via proximity ligation, sequencing); 10 mM Tris-HCl pH 7.5, 50 mM NaCl, 1 mM DTT, 4% glycerol, room temperature, 30 min; GST-TFs on glutathione beads, 16-mer random dsDNA library, 0.1% formaldehyde crosslink after washing; high values mean tight binding
[1] = target: T1, FEV (Homo sapiens, UniProt Q99581 1-238); settings: protein: recombinant; tags: N-terminal GST; dsDNA, one strand shown
T1 sequence: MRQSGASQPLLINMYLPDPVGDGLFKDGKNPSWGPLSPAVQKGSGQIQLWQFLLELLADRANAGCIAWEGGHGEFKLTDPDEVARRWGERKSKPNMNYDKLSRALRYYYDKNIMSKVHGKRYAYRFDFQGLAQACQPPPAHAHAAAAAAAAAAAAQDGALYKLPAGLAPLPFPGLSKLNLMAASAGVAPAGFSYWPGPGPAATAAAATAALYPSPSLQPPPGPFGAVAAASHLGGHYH
How it was run: (§1)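 The binding signal reported is, for every hexamer, its read frequency for a factor over its read frequency for the tag-only sample. Reads came from pools of yeast-expressed, GST-fused human transcription factors on glutathione beads, barcoded with DNA and mixed with that sample, which were incubated with 200 nmole of a random double-stranded 16-mer DNA library in Tris/NaCl/DTT/glycerol buffer at room temperature for 30 min. After washing, the pools were crosslinked with 0.1% formaldehyde, proximity-ligated with BsaI/T4 ligase for 1 h at 37 °C, PCR-amplified and sequenced on an Illumina NextSeq500.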

[2] = target: ETV5 (Homo sapiens, UniProt P41161 1-510); settings: protein: recombinant; tags: N-terminal GST; dsDNA, one strand shown
Chain of ETV5 (P41161 whole entry): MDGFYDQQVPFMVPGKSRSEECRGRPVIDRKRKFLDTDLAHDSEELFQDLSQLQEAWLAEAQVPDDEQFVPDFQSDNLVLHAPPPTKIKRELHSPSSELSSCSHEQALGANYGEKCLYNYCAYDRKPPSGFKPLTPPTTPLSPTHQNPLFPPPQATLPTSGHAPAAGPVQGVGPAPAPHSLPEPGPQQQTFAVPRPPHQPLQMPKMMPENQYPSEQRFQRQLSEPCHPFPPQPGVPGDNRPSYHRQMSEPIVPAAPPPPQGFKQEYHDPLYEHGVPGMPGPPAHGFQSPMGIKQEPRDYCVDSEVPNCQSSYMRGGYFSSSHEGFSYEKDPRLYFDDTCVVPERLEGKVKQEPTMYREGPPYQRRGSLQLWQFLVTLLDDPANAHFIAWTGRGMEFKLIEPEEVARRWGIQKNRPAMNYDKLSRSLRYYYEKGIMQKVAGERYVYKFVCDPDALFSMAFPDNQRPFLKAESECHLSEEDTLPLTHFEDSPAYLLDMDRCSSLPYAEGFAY
How it was run: as §1

[3] = target: HSF1 (Homo sapiens, UniProt Q00613 1-529); settings: protein: recombinant; tags: N-terminal GST; chain copies: 3; dsDNA, one strand shown
Chain of HSF1 (Q00613 whole entry): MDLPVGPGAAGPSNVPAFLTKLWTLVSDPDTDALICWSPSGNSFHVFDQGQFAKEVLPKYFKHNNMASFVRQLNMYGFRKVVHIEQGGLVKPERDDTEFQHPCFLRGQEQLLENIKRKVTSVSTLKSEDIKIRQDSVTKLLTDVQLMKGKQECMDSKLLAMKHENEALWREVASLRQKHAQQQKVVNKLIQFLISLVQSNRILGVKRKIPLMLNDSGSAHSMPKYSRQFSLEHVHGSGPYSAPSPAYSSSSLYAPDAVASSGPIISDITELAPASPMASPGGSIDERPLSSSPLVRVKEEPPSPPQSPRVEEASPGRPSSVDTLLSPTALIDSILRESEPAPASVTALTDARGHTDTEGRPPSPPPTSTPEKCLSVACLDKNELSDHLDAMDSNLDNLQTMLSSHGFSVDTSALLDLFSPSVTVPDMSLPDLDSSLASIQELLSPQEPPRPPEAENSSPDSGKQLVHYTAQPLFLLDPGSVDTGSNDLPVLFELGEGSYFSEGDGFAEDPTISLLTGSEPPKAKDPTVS
How it was run: as §1

[4] = target: T2, SPIC (Homo sapiens, UniProt Q8N5J4 1-248); settings: protein: recombinant; tags: N-terminal GST; dsDNA, one strand shown
T2 sequence: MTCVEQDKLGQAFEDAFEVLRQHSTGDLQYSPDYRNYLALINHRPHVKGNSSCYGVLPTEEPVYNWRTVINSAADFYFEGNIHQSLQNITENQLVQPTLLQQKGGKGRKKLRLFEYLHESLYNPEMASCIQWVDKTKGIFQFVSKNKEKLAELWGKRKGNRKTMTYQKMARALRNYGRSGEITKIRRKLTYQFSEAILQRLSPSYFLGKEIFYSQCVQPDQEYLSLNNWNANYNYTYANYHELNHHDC
How it was run: as §1

[5] = target: ELF4 (Homo sapiens, UniProt Q99607 1-663); settings: protein: recombinant; tags: N-terminal GST; dsDNA, one strand shown
Chain of ELF4 (Q99607 whole entry): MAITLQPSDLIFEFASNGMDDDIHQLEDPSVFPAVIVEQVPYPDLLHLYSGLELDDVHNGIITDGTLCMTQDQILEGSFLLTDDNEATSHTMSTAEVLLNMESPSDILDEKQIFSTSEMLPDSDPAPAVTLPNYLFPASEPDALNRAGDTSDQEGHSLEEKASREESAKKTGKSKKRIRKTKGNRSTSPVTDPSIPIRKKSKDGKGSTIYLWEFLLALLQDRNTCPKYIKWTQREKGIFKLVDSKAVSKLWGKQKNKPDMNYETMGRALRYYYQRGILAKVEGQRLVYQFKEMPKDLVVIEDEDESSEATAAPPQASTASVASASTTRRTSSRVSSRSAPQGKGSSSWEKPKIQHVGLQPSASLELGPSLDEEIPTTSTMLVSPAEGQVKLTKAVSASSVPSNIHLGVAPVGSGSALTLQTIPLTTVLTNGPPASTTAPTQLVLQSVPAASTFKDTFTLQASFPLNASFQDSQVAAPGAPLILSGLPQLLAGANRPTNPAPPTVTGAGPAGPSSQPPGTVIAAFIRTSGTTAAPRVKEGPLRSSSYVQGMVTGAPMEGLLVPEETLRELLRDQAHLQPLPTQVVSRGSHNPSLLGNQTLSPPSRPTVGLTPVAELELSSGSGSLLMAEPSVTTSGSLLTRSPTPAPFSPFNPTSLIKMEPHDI
How it was run: as §1

[6] = target: T3, ELK4 (Homo sapiens, UniProt P28324-2 1-405); settings: protein: recombinant; tags: N-terminal GST; dsDNA, one strand shown
T3 sequence: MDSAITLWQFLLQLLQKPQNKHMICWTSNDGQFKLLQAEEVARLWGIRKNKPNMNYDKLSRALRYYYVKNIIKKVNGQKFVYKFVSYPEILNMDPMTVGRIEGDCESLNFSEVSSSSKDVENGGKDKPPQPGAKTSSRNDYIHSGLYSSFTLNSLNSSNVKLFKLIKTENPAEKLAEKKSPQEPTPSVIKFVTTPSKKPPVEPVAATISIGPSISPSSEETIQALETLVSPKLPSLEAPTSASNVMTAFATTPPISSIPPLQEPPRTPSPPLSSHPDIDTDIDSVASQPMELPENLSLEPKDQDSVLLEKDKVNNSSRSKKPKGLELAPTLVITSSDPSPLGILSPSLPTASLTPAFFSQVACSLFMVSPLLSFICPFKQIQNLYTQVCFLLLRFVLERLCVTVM
How it was run: as §1

[7] = target: T4, ETV2 (Homo sapiens, UniProt O00321 1-342); settings: protein: recombinant; tags: N-terminal GST; dsDNA, one strand shown
T4 sequence: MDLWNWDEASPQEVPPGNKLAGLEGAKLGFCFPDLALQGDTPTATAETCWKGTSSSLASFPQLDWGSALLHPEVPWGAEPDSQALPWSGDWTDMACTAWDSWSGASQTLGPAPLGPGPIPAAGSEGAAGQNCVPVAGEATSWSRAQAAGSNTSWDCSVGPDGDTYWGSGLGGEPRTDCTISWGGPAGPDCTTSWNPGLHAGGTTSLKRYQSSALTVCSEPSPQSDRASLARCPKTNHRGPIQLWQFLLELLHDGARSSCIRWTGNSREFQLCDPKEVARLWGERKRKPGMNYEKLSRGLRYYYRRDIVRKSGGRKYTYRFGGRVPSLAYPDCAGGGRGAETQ
How it was run: as §1

[8] = target: ETV1 (Homo sapiens, UniProt P50549 1-477); settings: protein: recombinant; tags: N-terminal GST; dsDNA, one strand shown
Chain of ETV1 (P50549 whole entry): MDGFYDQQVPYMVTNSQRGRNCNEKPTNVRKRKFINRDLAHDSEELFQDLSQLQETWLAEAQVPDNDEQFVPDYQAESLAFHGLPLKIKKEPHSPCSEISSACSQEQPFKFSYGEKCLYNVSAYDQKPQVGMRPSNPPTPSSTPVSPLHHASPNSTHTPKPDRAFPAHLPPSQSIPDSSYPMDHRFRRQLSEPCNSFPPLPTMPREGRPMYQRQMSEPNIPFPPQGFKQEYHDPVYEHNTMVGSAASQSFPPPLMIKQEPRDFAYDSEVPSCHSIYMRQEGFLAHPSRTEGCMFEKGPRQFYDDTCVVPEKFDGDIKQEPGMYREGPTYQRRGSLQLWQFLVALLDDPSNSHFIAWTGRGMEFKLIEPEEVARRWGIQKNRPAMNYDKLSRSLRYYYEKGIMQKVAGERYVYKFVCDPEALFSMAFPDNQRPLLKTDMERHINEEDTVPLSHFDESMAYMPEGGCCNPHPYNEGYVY
How it was run: as §1

[9] = target: T5, ERF (Homo sapiens, UniProt P50548 1-548); settings: protein: recombinant; tags: N-terminal GST; dsDNA, one strand shown
T5 sequence: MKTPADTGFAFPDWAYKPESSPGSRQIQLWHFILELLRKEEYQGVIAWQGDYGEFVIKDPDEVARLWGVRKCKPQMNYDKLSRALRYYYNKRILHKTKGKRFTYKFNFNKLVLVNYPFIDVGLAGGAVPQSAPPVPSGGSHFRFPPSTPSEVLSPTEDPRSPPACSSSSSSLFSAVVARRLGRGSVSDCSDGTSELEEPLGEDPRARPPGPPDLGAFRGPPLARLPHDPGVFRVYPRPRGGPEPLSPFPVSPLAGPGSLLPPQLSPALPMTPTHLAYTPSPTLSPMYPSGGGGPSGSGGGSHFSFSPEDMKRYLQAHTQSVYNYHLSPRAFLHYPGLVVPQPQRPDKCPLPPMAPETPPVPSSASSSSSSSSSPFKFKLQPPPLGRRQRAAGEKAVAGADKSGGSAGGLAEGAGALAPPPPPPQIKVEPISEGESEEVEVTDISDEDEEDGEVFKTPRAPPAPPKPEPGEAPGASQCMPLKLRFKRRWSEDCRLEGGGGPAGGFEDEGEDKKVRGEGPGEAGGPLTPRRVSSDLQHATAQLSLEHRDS
How it was run: as §1

[10] = target: T6, ETV3L (Homo sapiens, UniProt Q6ZN32 1-361); settings: protein: recombinant; tags: N-terminal GST; dsDNA, one strand shown
T6 sequence: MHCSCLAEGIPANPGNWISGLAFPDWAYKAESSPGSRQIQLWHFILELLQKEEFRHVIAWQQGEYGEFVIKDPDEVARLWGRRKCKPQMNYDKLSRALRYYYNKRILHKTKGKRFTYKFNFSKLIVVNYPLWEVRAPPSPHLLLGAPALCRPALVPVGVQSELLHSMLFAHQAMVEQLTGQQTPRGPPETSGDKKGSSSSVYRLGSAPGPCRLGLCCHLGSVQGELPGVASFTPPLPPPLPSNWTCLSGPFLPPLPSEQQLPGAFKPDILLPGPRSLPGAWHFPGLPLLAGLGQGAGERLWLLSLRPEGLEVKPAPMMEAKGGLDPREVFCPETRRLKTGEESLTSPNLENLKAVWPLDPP
How it was run: as §1

[11] = target: T7, ETS2 (Homo sapiens, UniProt P15036 1-469); settings: protein: recombinant; tags: N-terminal GST; dsDNA, one strand shown
T7 sequence: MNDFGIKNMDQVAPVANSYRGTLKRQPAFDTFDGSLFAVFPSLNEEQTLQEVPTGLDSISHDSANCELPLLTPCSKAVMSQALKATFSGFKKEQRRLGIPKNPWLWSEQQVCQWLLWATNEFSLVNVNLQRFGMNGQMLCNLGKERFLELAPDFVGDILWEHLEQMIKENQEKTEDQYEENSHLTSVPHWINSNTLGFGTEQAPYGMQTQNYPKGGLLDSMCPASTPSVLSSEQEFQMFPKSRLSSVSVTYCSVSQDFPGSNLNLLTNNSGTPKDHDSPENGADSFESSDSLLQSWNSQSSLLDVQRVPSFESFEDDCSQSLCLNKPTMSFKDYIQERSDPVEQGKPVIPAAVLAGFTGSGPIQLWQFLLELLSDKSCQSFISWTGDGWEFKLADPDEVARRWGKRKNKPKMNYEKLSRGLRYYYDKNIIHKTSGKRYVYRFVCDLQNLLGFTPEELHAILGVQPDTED
How it was run: as §1

[12] = target: T8, SPDEF (Homo sapiens, UniProt O95238 1-335); settings: protein: recombinant; tags: N-terminal GST; dsDNA, one strand shown
T8 sequence: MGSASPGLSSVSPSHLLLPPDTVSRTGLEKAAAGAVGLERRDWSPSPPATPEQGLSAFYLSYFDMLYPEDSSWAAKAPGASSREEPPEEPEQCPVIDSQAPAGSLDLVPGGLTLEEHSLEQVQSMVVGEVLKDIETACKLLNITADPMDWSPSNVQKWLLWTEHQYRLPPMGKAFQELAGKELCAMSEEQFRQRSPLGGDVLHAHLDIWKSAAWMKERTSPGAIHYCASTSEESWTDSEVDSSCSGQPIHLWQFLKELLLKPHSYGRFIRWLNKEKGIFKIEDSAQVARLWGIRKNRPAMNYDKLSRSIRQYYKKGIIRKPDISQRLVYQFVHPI
How it was run: as §1

[13] = target: T9, ETV7 (Homo sapiens, UniProt Q9Y603 1-341); settings: protein: recombinant; tags: N-terminal GST; dsDNA, one strand shown
T9 sequence: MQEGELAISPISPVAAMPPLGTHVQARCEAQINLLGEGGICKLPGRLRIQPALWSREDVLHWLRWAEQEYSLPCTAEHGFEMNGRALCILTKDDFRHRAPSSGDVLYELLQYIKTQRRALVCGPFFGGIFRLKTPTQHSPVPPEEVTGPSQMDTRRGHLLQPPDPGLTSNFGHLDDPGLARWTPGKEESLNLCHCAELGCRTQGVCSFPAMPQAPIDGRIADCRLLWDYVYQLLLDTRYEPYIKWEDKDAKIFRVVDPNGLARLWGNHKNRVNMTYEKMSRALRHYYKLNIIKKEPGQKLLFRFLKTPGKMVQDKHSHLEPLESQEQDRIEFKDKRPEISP
How it was run: as §1

[14] = target: T10, ELF5 (Homo sapiens, UniProt Q9UKW6-2 1-255); settings: protein: recombinant; tags: N-terminal GST; dsDNA, one strand shown
T10 sequence: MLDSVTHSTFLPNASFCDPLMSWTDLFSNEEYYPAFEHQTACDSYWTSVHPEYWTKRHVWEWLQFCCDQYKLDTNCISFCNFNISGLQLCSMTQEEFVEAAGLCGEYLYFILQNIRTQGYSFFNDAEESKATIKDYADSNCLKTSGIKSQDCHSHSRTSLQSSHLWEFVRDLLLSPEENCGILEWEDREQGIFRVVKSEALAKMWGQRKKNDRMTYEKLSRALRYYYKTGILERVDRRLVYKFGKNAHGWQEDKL
How it was run: as §1

[15] = target: T11, ETV3 (Homo sapiens, UniProt P41162-2 1-143); settings: protein: recombinant; tags: N-terminal GST; dsDNA, one strand shown
T11 sequence: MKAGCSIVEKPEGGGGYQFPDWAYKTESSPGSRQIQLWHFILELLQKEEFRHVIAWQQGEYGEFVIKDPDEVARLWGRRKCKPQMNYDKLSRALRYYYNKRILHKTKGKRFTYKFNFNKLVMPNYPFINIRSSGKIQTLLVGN
How it was run: as §1

[16] = target: ETV6 (Homo sapiens, UniProt P41212 1-452); settings: protein: recombinant; tags: N-terminal GST; dsDNA, one strand shown
Chain of ETV6 (P41212 whole entry): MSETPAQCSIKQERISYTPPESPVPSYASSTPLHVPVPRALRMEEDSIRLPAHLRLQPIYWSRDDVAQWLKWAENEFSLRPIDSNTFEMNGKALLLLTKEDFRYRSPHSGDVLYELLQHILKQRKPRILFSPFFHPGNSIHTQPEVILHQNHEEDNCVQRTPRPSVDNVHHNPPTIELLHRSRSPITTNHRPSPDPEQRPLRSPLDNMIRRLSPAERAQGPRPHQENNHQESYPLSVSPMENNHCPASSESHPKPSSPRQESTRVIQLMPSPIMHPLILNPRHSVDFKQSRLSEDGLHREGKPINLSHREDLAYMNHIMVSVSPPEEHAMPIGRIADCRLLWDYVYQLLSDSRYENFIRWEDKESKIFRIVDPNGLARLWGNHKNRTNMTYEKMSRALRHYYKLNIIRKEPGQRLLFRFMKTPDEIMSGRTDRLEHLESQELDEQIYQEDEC
How it was run: as §1

[17] = target: CRX (Homo sapiens, UniProt O43186 1-299); settings: protein: recombinant; tags: N-terminal GST; dsDNA, one strand shown
Chain of CRX (O43186 whole entry): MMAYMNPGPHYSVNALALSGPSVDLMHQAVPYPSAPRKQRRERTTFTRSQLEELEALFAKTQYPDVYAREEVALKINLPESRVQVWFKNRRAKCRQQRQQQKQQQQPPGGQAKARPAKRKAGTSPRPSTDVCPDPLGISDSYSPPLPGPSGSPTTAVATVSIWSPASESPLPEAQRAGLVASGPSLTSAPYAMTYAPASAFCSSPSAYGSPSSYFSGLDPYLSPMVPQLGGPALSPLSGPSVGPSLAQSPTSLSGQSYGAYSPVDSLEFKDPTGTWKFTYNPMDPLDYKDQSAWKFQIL
How it was run: as §1

Row | Sequence | binding signal [1] | binding signal [2] | binding signal [3] | binding signal [4] | binding signal [5] | binding signal [6] | binding signal [7] | binding signal [8] | binding signal [9] | binding signal [10] | binding signal [11] | binding signal [12] | binding signal [13] | binding signal [14] | binding signal [15] | binding signal [16] | binding signal [17]
1 | TGTAGC | 1.17 fold enrichment (6-mer frequency, TF over GST control) | 1.24 fold enrichment (6-mer frequency, TF over GST control) | 1.02 fold enrichment (6-mer frequency, TF over GST control) | 1.11 fold enrichment (6-mer frequency, TF over GST control) | 1.26 fold enrichment (6-mer frequency, TF over GST control) | 1.31 fold enrichment (6-mer frequency, TF over GST control) | 1.24 fold enrichment (6-mer frequency, TF over GST control) | 1.22 fold enrichment (6-mer frequency, TF over GST control) | 1.32 fold enrichment (6-mer frequency, TF over GST control) | 1.13 fold enrichment (6-mer frequency, TF over GST control) | 1.12 fold enrichment (6-mer frequency, TF over GST control) | 1.2 fold enrichment (6-mer frequency, TF over GST control) | 1.12 fold enrichment (6-mer frequency, TF over GST control) | 1.14 fold enrichment (6-mer frequency, TF over GST control) | 1.22 fold enrichment (6-mer frequency, TF over GST control) | 1.12 fold enrichment (6-mer frequency, TF over GST control) | –
2 | GAAAAG | 1.04 fold enrichment (6-mer frequency, TF over GST control) | 1.02 fold enrichment (6-mer frequency, TF over GST control) | 1.22 fold enrichment (6-mer frequency, TF over GST control) | 1.1 fold enrichment (6-mer frequency, TF over GST control) | 1.05 fold enrichment (6-mer frequency, TF over GST control) | 1.01 fold enrichment (6-mer frequency, TF over GST control) | 1.11 fold enrichment (6-mer frequency, TF over GST control) | 1.15 fold enrichment (6-mer frequency, TF over GST control) | 1 fold enrichment (6-mer frequency, TF over GST control) | 1.09 fold enrichment (6-mer frequency, TF over GST control) | 1.05 fold enrichment (6-mer frequency, TF over GST control) | 1.01 fold enrichment (6-mer frequency, TF over GST control) | 1.13 fold enrichment (6-mer frequency, TF over GST control) | 1.12 fold enrichment (6-mer frequency, TF over GST control) | – | 1.18 fold enrichment (6-mer frequency, TF over GST control) | 1.01 fold enrichment (6-mer frequency, TF over GST control)
